# Shown are actives, neighbours in structure and some others; about 2.7% of the full set was active somewhere.
# proKLK7 act – proKLK7 (human) activation, primary screen. activation, % at 7 µM. purified proKLK7, EDANS-DABCYL substrate fluorescence; 100% is mature enzyme control, 0% vehicle. 370,000 tested, 0.9% active;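 active means activation above the mean of all tested compounds plus 3 SD, computed per campaign excluding outliers beyond control limits, cut at about 13% in these data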
# FAS-TE inh – FAS thioesterase (human) inhibition. recombinant FAS-TE, OMFH fluorogenic substrate, fluorescence endpoint. inhibition, % at 15 µM. 360,000 tested, 0.67% active;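 active means compounds whose normalised, plate-corrected inhibition of enzyme fluorescence in the single-dose primary screen is 50% or more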;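 further: 0% = DMSO with enzyme and 100% = substrate without enzyme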
# Neddyl block – cullin neddylation inhibition | P61081+Q13564 | TR-FRET cullin neddylation, biochemical | calls only at 25 µM | 360,000 tested, 0.58% active | AID 651699; in the data active means inhibition above about 36%
# PfGluPho inh – PfG6PD (Plasmodium falciparum) enzyme inhibition | PfGluPho enzyme, NADPH resazurin-diaphorase fluorescence | inhibition, % at 20 µM | AID 504690 | 350,000 tested, 0.78% active;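 active means inhibition reaching at least a set limit at 20 µM in the primary screen, cut at about 59% in these data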;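 further: 0% = DMSO wells with substrate and 100% = DMSO wells lacking glucose-6-phosphate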
# FAS-TE inh conf – FAS thioesterase (human) inhibition, confirmation; shares compounds with FAS-TE inh; recombinant FAS-TE, OMFH fluorogenic substrate, fluorescence; inhibition, % at 15 µM; 2,300 tested, 45% active; AID 624325;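 active means compounds inhibiting the enzyme by at least 50% at 15 µM in any one of the replicates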;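 further: 0% = enzyme with DMSO only and 100% = wells lacking enzyme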
# * hit, by the source's call; i = inactive; · = not tested or not shown.
SMILES,proKLK7 act,FAS-TE inh,Neddyl block,PfGluPho inh,FAS-TE inh conf
CN(C(=O)COC(=O)c1c2c(nc3ccccc13)/C(=C/c1cccc([N+](=O)[O-])c1)CCC2)C1CCS(=O)(=O)C1 (stereo unspecified),0.3,67.4*,i,-2.5,13.5
CC(C)(C)c1ccc(OCCC(=O)OCC(=O)NCc2ccccc2)cc1,-0.2,64.7*,i,6.9,66.7*
O=C(CSc1nnc(-c2ccccn2)n1Cc1ccco1)c1ccc(-c2ccccc2)cc1,0.3,51.0*,i,11.1,16.8
COc1ccc(-c2csc(NC(=O)c3ccccc3NS(=O)(=O)c3ccc(F)c(F)c3)n2)cc1,0.5,58.1*,i,-1.3,19.0
Oc1cc2c(cc1O)C(c1ccccc1)CNCC2 (stereo unspecified),0.8,-2.0,i,46.8,·
Cc1ccc(-c2nnc(COC(=O)c3cc(=O)[nH]c4ccccc34)o2)cc1,-1.5,66.1*,i,-2.0,49.3*
O=c1c2cc3cccnc3nc2ncn1CCc1c[nH]c2ccccc12,-5.5,·,·,·,·
O=[N+]([O-])c1ccc(NCCCN2CCC(C(O)(c3ccccc3)c3ccccc3)CC2)cc1,-0.5,·,·,·,·
CC(C)CN1C(=O)[C@]2(CC(=O)N(C)C2c2ccccc2)c2cc(-n3cc(CCc4ccccc4)nn3)ccc21 (stereo partly specified),0.0,·,·,·,·
Fc1cccc(CNC(=S)OC2CCC23CCC(c2ccccc2)CC3)c1 (stereo unspecified),-0.6,·,·,·,·
C=Cc1ccc(C(=O)Nc2nnc(-c3cccnc3)s2)cc1,-0.5,·,·,·,·
COc1ccc(/C=N\NC(=O)CNC(=O)C(c2ccccc2)c2ccccc2)cc1[N+](=O)[O-],1.0,54.3*,i,-14.4,41.6*
O=C(Cc1ccc(S(=O)(=O)N2CCOCC2)s1)N1CCN(S(=O)(=O)c2ccccc2[N+](=O)[O-])CC1,0.2,87.3*,i,-1.1,83.3*
COc1ccc(-c2[nH]n(-c3ccc([N+](=O)[O-])cc3)c(=O)c2C=NCc2ccccc2)cc1,-0.7,54.5*,i,0.4,1.2
O=[N+]([O-])c1ccc(NN=Cc2cccc([N+](=O)[O-])c2)cc1,-0.1,2.3,i,11.7,·
Cc1nc2ccc(NC(=O)c3ccc(F)cc3Cl)cc2c(=O)[nH]1,0.2,·,·,·,·
COc1cccc(N=c2oc3ccc(OC)cc3cc2-c2nc3ccccc3[nH]2)c1,4.2,3.6,i,-6.3,·
O=S1(=O)c2ccc(N3CCCC3)cc2Oc2ccccc2CN1Cc1cn(Cc2cccc(C(F)(F)F)c2)nn1,-0.8,·,·,·,·
Cc1ccc(-c2csc(NC(=O)c3cccc(C)c3)c2C(=O)O)cc1,0.2,1.4,i,47.3,·
Cc1ccc(-n2[nH]c(C)c(/C=N/Nc3ccc([N+](=O)[O-])cc3[N+](=O)[O-])c2=O)cc1C,-0.3,54.9*,i,-30.9,41.2*
CCN(C(=O)COC(=O)c1cc(-c2cccc3ccccc23)nc2ccccc12)C1CCS(=O)(=O)C1 (stereo unspecified),-23.3,60.3*,i,15.1,31.7
CC1CCCN(S(=O)(=O)c2ccc(NC(=O)Cc3ccc(S(=O)(=O)N4CCOCC4)s3)cc2)C1 (stereo unspecified),0.1,61.0*,i,4.4,27.6*
COc1cc(C(=O)N/C(=C\c2cn(S(=O)(=O)N(C)C)c3ccccc23)C(=O)NCCCO)cc(OC)c1OC,0.5,-6.1,i,17.7,·
O=C(CCNC(=O)c1ccc([N+](=O)[O-])cc1)NCCc1ccc(Cl)cc1,0.1,61.7*,i,2.1,69.9*
CCCOc1ccc(N2C(=O)CC(SC(=N)N3N=C(c4ccccc4)CC3c3ccccc3)C2=O)cc1 (stereo unspecified),-0.4,68.8*,i,13.8,15.3
O=C(Nc1nc2ncccn2c1-c1ccc(F)cc1)C1CC1,9.2,·,·,·,·
O=c1[nH]c2cc([N+](=O)[O-])c([N+](=O)[O-])cc2[nH]c1=O,0.4,66.0*,i,-8.3,73.2*
C=CCNC(=S)N(C)[C@H]1C[C@H]2c3[nH]c4c(-c5ccccc5)cccc4c3CCN2C(=O)[C@H]1[C@H](C)O,-5.4,·,·,·,·
CCN(CC)C(=O)C1CCCN(c2ccc([N+](=O)[O-])cc2/C=N/NC(=O)c2ccccc2)C1 (stereo unspecified),0.8,85.2*,i,4.3,56.4*
CCOC(=O)[C@@H]1[C@H]2COc3cc(OC)ccc3[C@H]2N2C(=O)N(c3cccc(Cl)c3)C(=O)[C@@]12C,·,73.9*,i,18.2,48.1*
